Measured values taken from the supplement of paper PMC12282887.
± gives the standard deviation of the averaged measurements.

Columns and labels:
Assay in all cases: promoter activity interaction Z-score (Lux/OD deviation from empty-vector control); higher = stronger promoter induction by the compound
[1] = system: E. coli BW25113 acrABp lux reporter
How it was run: (§1)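 E. coli BW25113 (wild type or marA, soxS or rob deletion) carrying low-copy luxCDABE promoter reporters grew in 40 µl LB Lennox in 384-well plates at 37°C. Each compound was tested at four 1:2 dilutions in biological duplicates. OD600 and luminescence were read every 30 min for 12 h. Areas were taken over 0–8 h (wild type) or 1–9 h (mutants), and wells below 10% of median growth area were removed. The score is the Z-transformed residual of growth-normalised luminescence fitted against the empty-vector control.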

[2] = system: E. coli BW25113 marRABp lux reporter
How it was run: as §1

[3] = system: E. coli BW25113 micFp lux reporter
How it was run: as §1

[4] = system: E. coli BW25113 ompFp lux reporter
How it was run: as §1

[5] = system: E. coli BW25113 robp lux reporter
How it was run: as §1

[6] = system: E. coli BW25113 soxSp lux reporter
How it was run: as §1

[7] = system: E. coli BW25113 tolCp lux reporter
How it was run: as §1

[8] = 4.8 µg/ml, genetic background: wild type
[9] = 4.8 µg/ml, genetic background: ΔmarA
[10] = 4.8 µg/ml, genetic background: Δrob
[11] = 4.8 µg/ml, genetic background: ΔsoxS
[12] = 9.5 µg/ml, genetic background: wild type
[13] = 9.5 µg/ml, genetic background: ΔmarA
[14] = 9.5 µg/ml, genetic background: Δrob
[15] = 9.5 µg/ml, genetic background: ΔsoxS
[16] = 19 µg/ml, genetic background: wild type
[17] = 19 µg/ml, genetic background: ΔmarA
[18] = 19 µg/ml, genetic background: Δrob
[19] = 19 µg/ml, genetic background: ΔsoxS
[20] = 38.1 µg/ml, genetic background: wild type
[21] = 38.1 µg/ml, genetic background: ΔmarA
[22] = 38.1 µg/ml, genetic background: Δrob
[23] = 38.1 µg/ml, genetic background: ΔsoxS

NC(N)=S [Thiourea]
promoter activity interaction Z-score [1, 8]: -0.187 ± 0.18
promoter activity interaction Z-score [1, 9]: -0.399 ± 0.26
promoter activity interaction Z-score [1, 10]: -0.36 ± 0.23
promoter activity interaction Z-score [1, 11]: -0.569 ± 0.35
promoter activity interaction Z-score [1, 12]: -0.18 ± 0.14
promoter activity interaction Z-score [1, 13]: 0.241 ± 0.33
promoter activity interaction Z-score [1, 14]: 0.0155 ± 0.17
promoter activity interaction Z-score [1, 15]: -0.239 ± 0.4
promoter activity interaction Z-score [1, 16]: -0.0387 ± 0.081
promoter activity interaction Z-score [1, 17]: -0.48 ± 0.68
promoter activity interaction Z-score [1, 18]: -0.186 ± 0.13
promoter activity interaction Z-score [1, 19]: -0.351 ± 0.079
promoter activity interaction Z-score [1, 20]: -0.113 ± 0.22
promoter activity interaction Z-score [1, 21]: -0.12 ± 0.22
promoter activity interaction Z-score [1, 22]: 0.24 ± 0.064
promoter activity interaction Z-score [1, 23]: -0.0892 ± 0.19
promoter activity interaction Z-score [2, 8]: -0.23 ± 0.42
promoter activity interaction Z-score [2, 9]: -0.11 ± 0.25
promoter activity interaction Z-score [2, 10]: -0.246 ± 0.076
promoter activity interaction Z-score [2, 11]: -0.231 ± 0.24
promoter activity interaction Z-score [2, 12]: -0.161 ± 0.13
promoter activity interaction Z-score [2, 13]: 0.055 ± 0.11
promoter activity interaction Z-score [2, 14]: -0.0456 ± 0.0082
promoter activity interaction Z-score [2, 15]: -0.157 ± 0.14
promoter activity interaction Z-score [2, 16]: -0.209 ± 0.12
promoter activity interaction Z-score [2, 17]: -0.407 ± 0.02
promoter activity interaction Z-score [2, 18]: -0.154 ± 0.11
promoter activity interaction Z-score [2, 19]: -0.149 ± 0.038
promoter activity interaction Z-score [2, 20]: -0.45 ± 0.34
promoter activity interaction Z-score [2, 21]: -0.162 ± 0.17
promoter activity interaction Z-score [2, 22]: -0.0285 ± 0.12
promoter activity interaction Z-score [2, 23]: -0.0935 ± 0.032
promoter activity interaction Z-score [3, 8]: -0.235 ± 0.23
promoter activity interaction Z-score [3, 9]: -0.0756 ± 0.059
promoter activity interaction Z-score [3, 10]: -0.0669 ± 0.076
promoter activity interaction Z-score [3, 11]: -0.189 ± 0.15
promoter activity interaction Z-score [3, 12]: 0.261 ± 0.46
promoter activity interaction Z-score [3, 13]: -0.0468 ± 0.13
promoter activity interaction Z-score [3, 14]: -0.0323 ± 0.16
promoter activity interaction Z-score [3, 15]: 0.0238 ± 0.19
promoter activity interaction Z-score [3, 16]: -0.293 ± 0.083
promoter activity interaction Z-score [3, 17]: -0.144 ± 0.073
promoter activity interaction Z-score [3, 18]: -0.0798 ± 0.19
promoter activity interaction Z-score [3, 19]: -0.203 ± 0.18
promoter activity interaction Z-score [3, 20]: -0.442 ± 0.33
promoter activity interaction Z-score [3, 21]: -0.164 ± 0.059
promoter activity interaction Z-score [3, 22]: -0.0862 ± 0.063
promoter activity interaction Z-score [3, 23]: -0.341 ± 0.12
promoter activity interaction Z-score [4, 8]: 0.0411 ± 0.63
promoter activity interaction Z-score [4, 9]: 0.273 ± 0.023
promoter activity interaction Z-score [4, 10]: 0.0473 ± 0.84
promoter activity interaction Z-score [4, 11]: -0.209 ± 0.4
promoter activity interaction Z-score [4, 12]: 0.331 ± 0.68
promoter activity interaction Z-score [4, 13]: 0.292 ± 0.32
promoter activity interaction Z-score [4, 14]: 0.271 ± 0.042
promoter activity interaction Z-score [4, 15]: -0.0695 ± 0.25
promoter activity interaction Z-score [4, 16]: 0.307 ± 0.13
promoter activity interaction Z-score [4, 17]: 0.189 ± 0.15
promoter activity interaction Z-score [4, 18]: -0.133 ± 0.22
promoter activity interaction Z-score [4, 19]: -0.0487 ± 0.067
promoter activity interaction Z-score [4, 20]: 0.484 ± 0.11
promoter activity interaction Z-score [4, 21]: 0.567 ± 0.37
promoter activity interaction Z-score [4, 22]: 0.804 ± 0.41
promoter activity interaction Z-score [4, 23]: 0.352 ± 0.25
promoter activity interaction Z-score [5, 8]: 0.198 ± 0.54
promoter activity interaction Z-score [5, 9]: -0.278 ± 0.4
promoter activity interaction Z-score [5, 10]: -0.498 ± 0.88
promoter activity interaction Z-score [5, 11]: -0.368 ± 0.72
promoter activity interaction Z-score [5, 12]: 0.517 ± 0.91
promoter activity interaction Z-score [5, 13]: 0.53 ± 0.53
promoter activity interaction Z-score [5, 14]: -0.0465 ± 0.47
promoter activity interaction Z-score [5, 15]: -0.206 ± 0.084
promoter activity interaction Z-score [5, 16]: 0.0253 ± 0.099
promoter activity interaction Z-score [5, 17]: -0.564 ± 0.03
promoter activity interaction Z-score [5, 18]: -0.172 ± 0.36
promoter activity interaction Z-score [5, 19]: -0.633 ± 0.39
promoter activity interaction Z-score [5, 20]: 0.15 ± 0.3
promoter activity interaction Z-score [5, 21]: -0.571 ± 0.48
promoter activity interaction Z-score [5, 22]: 0.0676 ± 0.18
promoter activity interaction Z-score [5, 23]: -0.509 ± 0.51
promoter activity interaction Z-score [6, 8]: -0.265 ± 0.12
promoter activity interaction Z-score [6, 9]: -0.27 ± 0.0046
promoter activity interaction Z-score [6, 10]: -0.311 ± 0.21
promoter activity interaction Z-score [6, 11]: -0.36 ± 0.21
promoter activity interaction Z-score [6, 12]: -0.21 ± 0.083
promoter activity interaction Z-score [6, 13]: -0.161 ± 0.02
promoter activity interaction Z-score [6, 14]: -0.36 ± 0.053
promoter activity interaction Z-score [6, 15]: -0.318 ± 0.36
promoter activity interaction Z-score [6, 16]: -0.205 ± 0.22
promoter activity interaction Z-score [6, 17]: -0.41 ± 0.026
promoter activity interaction Z-score [6, 18]: -0.292 ± 0.098
promoter activity interaction Z-score [6, 19]: -0.397 ± 0.33
promoter activity interaction Z-score [6, 20]: -0.492 ± 0.0079
promoter activity interaction Z-score [6, 21]: -0.464 ± 0.087
promoter activity interaction Z-score [6, 22]: -0.389 ± 0.024
promoter activity interaction Z-score [6, 23]: -0.476 ± 0.5
promoter activity interaction Z-score [7, 8]: -0.648 ± 0.31
promoter activity interaction Z-score [7, 9]: -0.358 ± 0.66
promoter activity interaction Z-score [7, 10]: 0.771 ± 0.35
promoter activity interaction Z-score [7, 11]: -0.943 ± 0.29
promoter activity interaction Z-score [7, 12]: -0.618 ± 1.8
promoter activity interaction Z-score [7, 13]: 0.4 ± 0.71
promoter activity interaction Z-score [7, 14]: 0.609 ± 0.4
promoter activity interaction Z-score [7, 15]: -0.368 ± 0.54
promoter activity interaction Z-score [7, 16]: -0.0827 ± 0.073
promoter activity interaction Z-score [7, 17]: -0.203 ± 0.14
promoter activity interaction Z-score [7, 18]: -0.414 ± 0.69
promoter activity interaction Z-score [7, 19]: 0.14 ± 0.66
promoter activity interaction Z-score [7, 20]: 0.133 ± 0.26
promoter activity interaction Z-score [7, 21]: -0.216 ± 0.12
promoter activity interaction Z-score [7, 22]: 0.188 ± 0.21
promoter activity interaction Z-score [7, 23]: -0.969 ± 1.2
